Screening results: PubChem BioAssay, National Center for Advancing Translational Sciences (NCATS)
A selection: hits, their analogues and other compounds. The true share with any hit is near 9.2%.
KDM4E inh: inhibitors of human JMJD2E histone demethylase; B2RXH2; JMJD2E catalytic domain, FDH-coupled NADH fluorescence (FDH is formaldehyde dehydrogenase); Potency, µM (titrated, usually from 57.1 µM), for the others: at the top dose activity change, negative = inhibition, usual class: inhibitors; 1.6% of 230,000 active;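 note: 0% = wells with enzyme and -100% = buffer wells without enzyme; nearly all actives have a fitted effect of over 50% in size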
Target sequence (B2RXH2 1-337 limits assumed): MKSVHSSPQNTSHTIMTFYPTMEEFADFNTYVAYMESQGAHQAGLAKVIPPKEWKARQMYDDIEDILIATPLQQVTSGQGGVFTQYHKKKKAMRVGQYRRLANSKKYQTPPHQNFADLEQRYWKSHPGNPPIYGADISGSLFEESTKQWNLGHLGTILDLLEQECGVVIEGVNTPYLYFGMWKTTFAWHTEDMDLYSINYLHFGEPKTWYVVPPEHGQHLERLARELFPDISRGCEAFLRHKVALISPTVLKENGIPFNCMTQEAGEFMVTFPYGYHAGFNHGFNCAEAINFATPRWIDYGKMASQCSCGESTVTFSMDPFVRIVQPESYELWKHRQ
ALDH1A1 inh: blocks purified human ALDH1A1 activity; 7.3% of 220,000 active; Potency, µM (series often up to 75.3 µM), inactives show top-dose activity, negative = inhibition, hits mostly inhibitors; P00352; Purified ALDH1A1, NADH fluorescence, propionaldehyde substrate;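 note: plate controls were no enzyme wells and a reference inhibitor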
LMNA splice mod: changes lamin A minigene splicing in HeLa cells | HeLa LMNA splicing GFP/RFP minigene ratio, 48 h | Potency, µM (highest dose often 46.1 µM), without a hit: at the top dose ratio change, negative = inhibition, hits mostly inhibitors | 0.01% of 200,000 active | AID 1487; active = well fitted inhibition curve with a large enough effect in the signal ratio, with a control signal flat, not every such curve was filed as active; inconclusive = small, poorly fitted or top-dose-only effect, or effect the other way, or a change in a side signal; the % refers to the signal ratio; note: % is set by controls: 0 for no effect and ±100 for the full control effect
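S3 HeLa stable clones carrying a lamin A-EGFP splicing minigene plus DsRed2 were seeded at 600 cells/well in Opti-MEM with 2% FBS, pin-dosed and incubated 48 h at 37°C. Acumen cytometry (488 nm) gave the GFP/RFP total-intensity ratio.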
HTT ATP protect: protects HTT-Q103 PC12 cells, measured by ATP; PC12 HTT-Q103 induced, cytoprotection, ATP luminescence, 40 h; Potency, µM (titrated, usually from 56.4 µM), inactives show cytoprotection (ATP increase), hits mostly activators; 0.14% of 230,000 active; AID 1471; active = well fitted curve in the direction sought with a large enough effect; inconclusive = small, poorly fitted or top-dose-only effect, or another doubt; inactive = no such curve, though single readings can be large; an effect the other way counts as inactive or inconclusive; note: % of control where 0% means no effect; nearly all actives have a fitted effect of over 45% in size
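PC12 cells stably carrying ecdysone-inducible Htt exon 1 (Q103)–GFP were induced with 100 nM tebufenozide (final) alongside library compounds in a dose series. Cytoprotection was scored as retained ATP by ATPlite luminescence.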
HPGD block: blocks human HPGD enzyme activity | P15428 | purified HPGD, NADH fluorescence kinetic, PGE2 substrate | Potency, µM, for inactives: top-dose activity change, negative = inhibition, usual class: inhibitors | 4.3% of 150,000 active; note: % is set by controls: 0 for no effect and ±100 for the full control effect
Target sequence (P15428 whole entry, looked up): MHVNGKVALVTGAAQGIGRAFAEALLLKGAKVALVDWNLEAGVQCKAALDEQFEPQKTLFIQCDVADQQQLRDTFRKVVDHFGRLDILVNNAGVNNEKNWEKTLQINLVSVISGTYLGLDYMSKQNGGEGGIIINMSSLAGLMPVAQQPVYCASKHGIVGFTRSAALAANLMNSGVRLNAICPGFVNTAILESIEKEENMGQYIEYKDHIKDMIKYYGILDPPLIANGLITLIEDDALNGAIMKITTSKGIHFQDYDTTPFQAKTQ
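20 nM HPGD preincubated 15 min at room temperature with compound in 50 mM Tris-HCl pH 8, 0.01% Tween 20. Started with 1 mM NAD+ and 30 uM prostaglandin E2; NADH fluorescence (360/450 nm) read 5 times over 30-s intervals, last minus first.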
HttQ103 aggreg: reduces HttQ103-GFP aggregates in PC12 cells; PC12 HttQ103-GFP aggregates, Acumen cytometry, 40 h; Potency, µM (doses to about 46.1 µM), inactives show at the highest dose activity change, negative = inhibition, actives largely listed as inhibitors; 1.1% of 220,000 active; AID 1688; active = well fitted curve in the direction sought with a large enough effect; inconclusive = small, poorly fitted or top-dose-only effect, or another doubt; inactive = no such curve, though single readings can be large; an effect the other way counts as inactive or inconclusive; note: % is set by controls: 0 for no effect and ±100 for the full control effect; nearly all actives have a fitted effect of over 60% in size
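Ecdysone-promoter PC12 model expressing HTT exon 1 Q103 fused to GFP, induced by tebufenozide at 100 nM final. Compounds titrated; aggregates sized 1–25 µm scored on a 488 nm laser cytometer.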
* marks the source's active call; other numbers are inactive results; ? = inconclusive; nt = no result given; [ ] = remark or other dose. Unless noted, calls come from the whole dose curve; as a rule, active = well fitted inhibition curve with a large enough effect (not every such curve was filed as active); inconclusive = small, poorly fitted or top-dose-only effect, or another doubt; inactive = no such curve, though single readings can be large or run the other way. Potency is the fitted concentration of half-maximal effect.

SMILES	KDM4E inh	ALDH1A1 inh	LMNA splice mod	HTT ATP protect	HPGD block	HttQ103 aggreg
Cc1ccc2c(CN3CC=C(c4ccccc4)CC3)cc(=O)oc2c1C	25.1µM*	?	-12.8%	-11.6%[10 µM]	nt	-18.3%
C(=NC1CCCCC1)=NC1CCCCC1	nt	-8.4%	nt	26.7%	-0.7%	nt
CN(C)[C@@H]1C(=O)C(C(N)=O)=C(O)[C@@]2(O)C(=O)C3=C(O)c4c(O)ccc(Cl)c4[C@@](C)(O)C3C[C@@H]12 (stereo partly specified)	3.6%	-2.5%	-7.6%	nt	-17.4%	-8.7%
CCN1CCN(Cc2cc(C(C)(C)C)c(O)c(C(C)(C)C)c2)CC1	?	28.2µM*	3.6%	-12.1%	3.5%	22.2%
Cc1ccc(S(=O)(=O)NCC2CCC(C(=O)NCCCN3CCOCC3)CC2)cc1 (stereo unspecified)	-2.2%	22.4µM*	1.5%	16.0%	5.4%	6.5%
CCn1c(N)c(C(=O)NC)sc1=S	?	2.82µM*	3.4%	2.8%	3.55µM*	-21.2%
COc1ccccc1OCC#CCN1CCCCCC1	0.1%	28.2µM*	nt	5.62µM*	nt	?
O=C(c1ccc(Cl)cc1)C1CCCN(Cc2cccc3cnccc23)C1 (stereo unspecified)	8.1%	0.5%	nt	-25.4%	nt	20µM*
CC(C)[C@@]1(NC(=O)[C@@H]2C[C@H]3c4cccc5[nH]cc(c45)C[C@@H]3N(C)C2)O[C@@]2(O)[C@H]3CCCN3C(=O)[C@@H](Cc3ccccc3)N2C1=O	nt	nt	nt	-32.8%	nt	nt
CCOC(=O)c1ccc(NC(=O)C2C3C=CC(O3)C2C(=O)O)cc1 (stereo unspecified)	-7.0%	10µM*	26.6%	29.7%	-8.8%	0.4%
COc1ccc(C[C@@H]2NC[C@H](O)[C@H]2OC(C)=O)cc1	nt	nt	nt	-74.6%	nt	nt
Cc1cc(SCc2sc(-c3ccc(C(F)(F)F)c(F)c3)nc2C)ccc1OCC(=O)O	-14.4%	?	nt	-31.2%	10µM*	nt
O=c1cccc2n1C[C@H]1C[C@@H]2CN(CCO)C1	nt	nt	nt	20.1%	nt	nt
CCN1C(=O)NC(=O)/C(=C\c2ccc(N3CCOCC3)cc2OC)C1=O	-5.5%	?	11.2%	-3.7%	?	-8.0%
N#CC(C#N)=NNc1ccc(OC(F)(F)F)cc1	-16.7%	2.82µM*	nt	-164.4%	-27.4%	nt
CCN(CC)C(=O)c1ccc(NC(=O)CSc2nnnn2-c2cc(OC)ccc2OC)cc1	2.5%	8.91µM*	-12.4%	-2.1%	8.91µM*	-16.0%
CO[C@@H]1CC=C2CCN3CCC4=C(CC(=O)OC4)[C@]23C1	nt	nt	nt	12.6%[1.9 µM]	nt	nt
O=C(O)c1cc(N=Nc2ccc([As](=O)(O)O)cc2)ccc1O	nt	2.3%[13.5 µM]	nt	-7.9%[10 µM]	-11.9%	nt
O=C1NC(=O)C(=CN2CCc3ccccc32)C(=O)N1	-2.8%	11.2µM*	-21.8%	-1.0%[10 µM]	-19.8%	1.6%
N[C@H](CCCP(=O)(O)O)C(=O)O	?	-2.0%	nt	?	-11.1%	nt
CC(=O)N1CC[N+](C)(C)CC1	11.2µM*	-1.5%	nt	-35.1%	-21.2%	nt
NO	1.41µM*	8.4%	-1.6%	-7.5%[1.9 µM]	-2.7%	nt
CCCCn1c(O)c(C=NC2CC3CCC2(C)C3(C)C)c(=O)[nH]c1=O (stereo unspecified)	2.8%	-5.2%	?	4.6%[10 µM]	-11.9%	12.6µM*
CCCCOC(C)=O	nt	?	nt	-18.1%	-10.0%	nt
O=C1NC(=O)N(c2ccccc2)C(=O)/C1=C\C=C\c1ccccc1	3.98µM*	10µM*	?	-30.0%[10 µM]	nt	1.5%[9.22 µM]
SMILES	KDM4E inh	ALDH1A1 inh	LMNA splice mod	HTT ATP protect	HPGD block	HttQ103 aggreg
NC(N)=Nc1ccc2[nH]c3c(c2c1)C[C@]1(O)[C@@H]2Cc4ccc(O)c5c4[C@]1(CCN2CC1CC1)[C@H]3O5	nt	nt	nt	6.8%[1.9 µM]	nt	nt
CCN(CCNc1ccc([N+](=O)[O-])c2cccnc12)S(=O)(=O)c1ccc(Cl)cc1	6.4%	2.82µM*	5.5%	-10.4%	-11.3%	0.1%
O=C(N[C@H]1CN2CCC1CC2)c1ccc(Cl)cc1	-5.7%	6.4%	nt	-15.8%	-4.6%	nt
CNNC	?	?	-9.5%	nt	?	nt
Cc1[nH]n(-c2ccccc2)c(=O)c1C(c1ccc([N+](=O)[O-])cc1)c1c(C)[nH]n(-c2ccccc2)c1=O	-6.6%	12.6µM*	?	-12.8%[10 µM]	28.2µM*	-7.2%
C=CCn1c(O)c(/C(CC)=N/NC(=S)Nc2ccccc2)c(=O)[nH]c1=O	?	17.8µM*	nt	19.1%[10 µM]	nt	2.8%[9.22 µM]
N#Cc1c(/N=C/C2C(=O)NC(=S)NC2=O)sc2c1CCCC2	?	22.4µM*	nt	nt	nt	15.9%
CC(C)N1CCN(Cc2ccccc2C(F)(F)F)CC1CCO (stereo unspecified)	2.6%	7.6%	6.1%[46 µM]	17.6%[10 µM]	nt	11.5%[9.22 µM]
CCOC(=O)CC(SP(=O)(OC)OC)C(=O)OCC (stereo unspecified)	nt	11.2µM*	nt	-68.1%	-21.1%	nt
CC(=NCc1ccco1)c1c(O)n(C)c(=O)n(C)c1=O	2.0%	-9.2%	?	-15.3%[0.074 µM]	-10.0%	15.8µM*
CCc1ccc2c(CN3CC=C(c4ccccc4)CC3)cc(=O)oc2c1	14.1µM*	-14.6%	-4.2%	22.2%[10 µM]	-13.5%	-9.6%
C[N+](=O)[O-]	nt	10.2%	nt	-3.1%	-3.3%	nt
C[C@]12CC[C@@H](O)C[C@@H]1CC[C@@H]1[C@@H]2CC[C@]2(C)C=CC[C@@H]12	nt	?	nt	-38.2%	nt	nt
COc1ccccc1OCC#CCN1CCOCC1	-3.0%	0.1%	nt	-24.1%	nt	16.8%
O=C1NC(=O)N(Cc2ccccc2)C(=O)/C1=C\c1ccco1	-13.1%	?	?	-3.1%[10 µM]	nt	19.7%
N[C@H](Cn1ccc(=O)[nH]c1=O)C(=O)O	nt	nt	nt	-20.4%[1.9 µM]	nt	nt
CCCCOCC1CO1 (stereo unspecified)	nt	-3.8%	nt	-52.8%	-9.0%	nt
Cc1cc(C=O)c(C)n1CC1CCCO1 (stereo unspecified)	9.0%	?	-0.4%	8.2%	-10.7%	12.8%
COc1ccc2[nH]cc(CCN(C)C)c2c1	2.4%	-2.1%	-11.7%[46 µM]	?	-12.9%	22.7%
CCCN(CCC)CCc1ccc(O)c(O)c1	20µM*	5.0%	?	-26.4%	-7.6%	nt
ClC1=C(Cl)C(Cl)(Cl)C(Cl)=C1Cl	nt	28.2µM*	nt	-9.4%	-7.7%	nt
N[C@]1(C(=O)O)CC[C@@H](C(=O)O)C1 (racemic)	nt	2.9%	nt	-28.5%	nt	nt
Cc1cccc(N)c1C	nt	-5.0%	nt	3.8%	-11.4%	nt
CCc1ccc(N2NC(=O)/C(=C/C=C/c3ccco3)C2=O)cc1	1.4%	3.16µM*	-11.6%	23.6%[10 µM]	-18.5%	19.7%
O=C(/C=C\c1ccc(Cl)cc1)N[C@@]12CCC(=O)[C@@H]3Oc4c(O)ccc5c4[C@@]31CCN(CC1CC1)[C@@H]2C5	-18.6%	-0.3%	nt	5.7%	4.0%	nt
CCCC[C@@H](C)[C@@H](OC(=O)C[C@@H](CC(=O)O)C(=O)O)[C@H](C[C@@H](C)C[C@H](O)CCCC[C@@H](O)C[C@H](O)[C@H](C)N)OC(=O)C[C@H](CC(=O)O)C(=O)O	nt	?	nt	-64.2%	nt	nt
CCN(CC)C(=O)N[C@H]1C=C2c3cccc4[nH]cc(c34)C[C@@H]2N(C)C1	?	?	?	11.9%[40.3 µM]	?	nt
